From PubChem BioAssay AID463173 (ICCB-Longwood Screening Facility, Harvard Medical School, 2010) come the findings set out here.

Out of some 52,000 compounds screened, about 1,700 (3.3%) were called active. This excerpt belongs to a sample that is enriched for actives. Unmarked numbers belong to inactive results. No stated cut-off is given here; in the data, active means survival mostly below about 52% (no sharp cut-off); inactive means mostly above about 56%.

In this assay the test system is Wild type. As to the kind of experiment: growth inhibition of S. aureus wild type versus tarO mutant, primary screen, teichoic acid synthesis inhibitors, RN4220, OD600 (AID 463173). Conditions: S. aureus RN4220 wild type/DeltatarO growth, OD600, 18 h, active compounds read low, screened at 18.75 µg/mL (by protocol).
Take `CCc1ccc(CN(Cc2ccco2)C(=O)COc2ccccc2Cl)cc1`: the survival was 85%.
In the case of `O=C(CC1COc2ccccc2O1)NCc1ccccc1` (stereo not drawn) it was 105%; in that of `Cc1ccc(NC(=O)CN2C(=O)CSc3ccc(S(=O)(=O)N4CCCC4)cc32)c(C)c1`, 98%.
Consider `CS(=O)(=O)NCC(c1ccco1)N1CCN(c2ccccc2)CC1` (stereo not drawn), for which the survival is 83%.
In the case of `Cc1cccc(-c2nc(CN3CCCC(C(=O)NCCc4ccc(Cl)cc4)C3)c(C)o2)c1` (stereo not drawn) it was 29%; in that of `CCCCCc1ccc(-c2ccc(Br)cc2)nc1`, -3% (active); in that of `CCc1ccccc1NC(=O)CN1CCC(NC(=O)NC2CCCCC2)CC1`, 102%.
In the case of `CCn1c2ccccc2c2cc(CN3CCN(Cc4cccc(Cl)c4)CC3)ccc21` it was 0% (active); in that of `Cc1nn(-c2nc(-c3ccccc3)cc(C(F)(F)F)n2)c(C)c1Cl`, -3% (active).
For `COC(=O)c1c(NC(=O)C(C)Oc2ccc(Cl)c(C)c2)sc(C)c1C` (stereo not drawn), the survival was 10% (active).
In the case of `CCc1noc(-c2ccc(N3CCC(C)CC3)c([N+](=O)[O-])c2)n1`, the survival is 93%.
Take `Cc1ccc(CCNC(=O)c2nn(C)c3c2CSc2ccccc2-3)cc1`: the survival was 90%.
As to `Cc1ccc(NC(=O)CN2CCSc3ccc(S(=O)(=O)N4CCCC4)cc32)cc1`, the survival was 98%.
For `Cc1ccc(CNC(=O)CCCN2C(=O)CCn3nc(-c4cn(C)c5ccccc45)cc32)cc1`, the survival was 76%.
Under `CCN1c2ccccc2-c2nc(SCC(=O)NCc3ccccc3)ncc2S1(=O)=O` stands 74%; under `COc1ccccc1NC(=O)c1sc2cccc(Cl)c2c1Cl`, 71%.
In the case of `Cc1ccc(-c2nc3ccccc3[nH]2)cc1NC(=O)COc1ccc(Cl)cc1Cl` it was 45%; in that of `Cc1nn2c(-c3ccco3)ccnc2c1-c1ccc(F)cc1`, 75%.
Under `COCCn1c(C)cc(O)c(C(c2ccccc2)N2CCN(CCO)CC2)c1=O` (stereo not drawn) stands 0% (active).
As to `Cc1cccc(C(=O)Nc2ccc(-c3nc4cc(C(C)C)ccc4o3)cc2)c1`, the survival was 47%.
As for `Cc1ccc(CN2c3ccccc3-c3nc(SCC(=O)NCc4ccccc4)ncc3S2(=O)=O)cc1`, the survival is -1% (active).
Take `CCOC(=O)c1c(C)[nH]c(C)c1S(=O)(=O)N(C)CC(=O)Nc1cccc(C(F)(F)F)c1`: the survival was 69%.
As for `COCCCNC(=O)CSc1nc2c(sc3ccccc32)c(=O)n1CCc1ccccc1`, the survival was 64%.
Under `CCCCCn1c(CNC(=O)c2ccc(F)cc2)nc2ccccc21` stands 90%.
As to `Cc1ccc(-c2onc(C)c2C)cc1S(=O)(=O)NCc1cccs1`, the survival was 119%.
Under `CC(C)Cc1ccc(S(=O)(=O)Nc2cc3c(cc2N2CCOCC2)n(C)c(=O)c(=O)n3C)cc1` stands 63%; under `CC(C)Cn1c(=O)c2sccc2n2c(CCCC(=O)NCC(C)c3ccccc3)nnc12` (stereo not drawn), 96%; under `Cc1ccc(CNC(=O)C2CCCCN2S(=O)(=O)c2ccc(F)cc2)cc1` (stereo not drawn), 91%.
As for `O=C(O)CSc1nc2ccccc2nc1N1CCCCC1`, the survival was 62%.
Under `O=C(CSCc1ccccc1Cl)N/N=C/c1ccc(O)cc1O` stands 122%; under `Cc1oc2ncnc(N3CCCCC3)c2c1C(=O)N1CCN(c2cccc(C(F)(F)F)c2)CC1`, 87%; under `COC(=O)c1cc2oc3ccccc3c2n1Cc1ccc(C)cc1`, 82%.
As to `CC(=O)N1c2ccc(S(=O)(=O)N3CCCCCC3)cc2CC1C(=O)NCc1ccccc1F` (stereo not drawn), the survival was 131%.
As to `CCCN(CCC)CCNC(=O)C1CCN(c2nc3ccc(CC)cc3s2)CC1`, the survival is 67%.
Under `Cc1ccc(OC(=O)c2cc(-c3ccc4c(c3)OCCO4)on2)c(C)c1` stands -6% (active); under `Cc1cc(NC(=O)CSc2nc(-c3cccc(F)c3)nc3c2c(=O)n(C)c(=O)n3C)no1`, 68%.
Under `O=C(/C=C(/O)c1cccnc1)C(F)(F)F` stands 86%; under `Cc1cc(N2CCN(c3cccc(C(F)(F)F)c3)CC2)n2nc(-c3ccccc3C)nc2n1`, 11% (active); under `CCOC(=O)c1cnc2c(ccc3ccccc32)c1Nc1ccc(C(C)=O)cc1`, 0% (active).
As to `CC(C)(C)OC(=O)N1CCC(c2c(C(=O)NCCN3CCOCC3)cnn2-c2ccc(F)cc2)CC1`, the survival was 89%.
Under `CCc1ccccc1N(CC)C(=O)c1cc2c(s1)-c1ccccc1OC2` stands 9% (active); under `Cc1ccc(CCNC(=O)c2oc(=O)c3ccccc3c2-c2ccc(C)cc2)cc1`, 17%; under `CCn1c(=O)c2cc(C(=O)N(CCCOC(C)C)Cc3ccco3)sc2c2ccccc21`, 1% (active).
In the case of `CC(C)CNS(=O)(=O)c1ccccc1` it was 120%.
Take `Cc1ccc(C)n1-c1c(C(=O)NCC(C)c2ccccc2)sc2ncccc12` (stereo not drawn): the survival is 73%.
Under `Cc1ccc2c(CC(=O)N(Cc3ccc(N(C)C)cc3)Cc3ccco3)coc2c1C` stands 70%.
As to `Cn1c(=O)c2c(-c3ccccc3)n3c(c2n(C)c1=O)C(c1cc(Cl)ccc1O)Nc1ccccc1-3` (stereo not drawn), the survival is -9% (active).
Regarding `Cc1ccc(Cn2c(CNS(=O)(=O)c3ccc(Cl)s3)nc3cccnc32)cc1`, the survival was 136%.
`COc1ccccc1CNC(=O)CSC1=Nc2ccccc2N=C(c2ccc(F)cc2)C1`: the survival was 73%.
With `COc1ccccc1NC(=O)Cn1nc2c3cc(F)ccc3n(Cc3cccc(C)c3)cc-2c1=O`, the survival is -4% (active).
On to `O=C(CSc1n[nH]c(-c2ccccc2Cl)n1)N1CCN(c2ccccc2F)CC1`, for which the survival is 123%.
As to `CCN(CC)CCn1c(-c2ccccc2)csc1=Nc1ccccc1`, the survival was 45%.
Under `O=C(c1ccc2c(Cl)c3c(nc2c1)CCCC3)N1CCN(c2cccc(Cl)c2)CC1` stands 62%; under `CCOc1ccc(N2C(=O)c3n[nH]c(-c4cccs4)c3C2c2cccc(F)c2)cc1` (stereo not drawn), 60%; under `COC(=O)c1scc(-c2ccc(C)cc2)c1S(=O)(=O)Nc1ccc(F)cc1F`, 72%.
Turning to `CCSc1oc(-c2cccs2)nc1S(=O)(=O)c1ccc(Br)cc1`, the survival is 51%.
In the case of `CCOc1ccc(S(=O)(=O)Nc2ccc3oc4c(c3c2)CC(C)CC4)cc1` (stereo not drawn) it was 60%; in that of `O=C(Cn1c(=O)n(-c2ccccc2)c(=O)c2c3c(sc21)CCC3)c1ccc(Br)cc1`, 87%; in that of `Cc1ccc(Cn2c(=N)n(CC(=O)c3ccccc3)c3ccccc32)cc1`, 107%.
Under `Cc1ccccc1-c1nnc(SCC(=O)N2CCCc3ccccc32)o1` stands 15% (active); under `O=C(Cn1c(=O)n(CC2CCCO2)c(=O)c2ccccc21)Nc1cccc(Cl)c1` (stereo not drawn), 82%; under `COc1ccc(-c2cc(C(=O)Oc3ccc(Cl)cc3)c3ccccc3n2)cc1`, 60%.
In the case of `COc1ccc(CNC(=O)CCS(=O)(=O)c2ccc3c(c2)CC(C)N3C(=O)C2CC2)cc1` (stereo not drawn) it was 76%; in that of `CCN(C(=O)CSc1nc2ccccc2nc1Cc1cccc(OC)c1)c1cccc(C)c1`, -2% (active); in that of `Cc1cccc(-c2nc(SCc3ccc(Br)cc3)n3[nH]c(=O)cc3n2)c1`, 83%.
On to `COc1ccc(Cn2c(=O)c3ccccc3n3c(-c4cccc(OC)c4OC)nnc23)cc1`, for which the survival was 87%.
In the case of `Cc1cc(=O)n(Cc2ccccc2)c2c1c(C)nn2C` it was -3% (active); in that of `Cc1nn(CCC(=O)Nc2cccc(C#N)c2)c(C)c1S(=O)(=O)N1CCC(C)CC1`, 69%; in that of `CN(C)C(=O)Cn1c2[n+](c3ccccc31)CC(O)CS2` (stereo not drawn), 103%.
Under `O=C(Nc1cc(-c2nc3cc(Cl)ccc3o2)ccc1Cl)c1cccs1` stands 79%.
In the case of `Cc1cccc(C(=O)NCc2nc3ccccc3n2Cc2ccccc2Cl)c1`, the survival is 107%.
With `Cc1ccc(Sc2c(C)nn(C(C)(C)C)c2OC(=O)C(C)(C)C)cc1`, the survival was -8% (active).
Regarding `NC(=O)CC(c1ccccc1)c1ccc2c(c1)OCO2` (stereo not drawn), the survival is 117%.
Under `Cc1ccccc1NC(=O)c1c(NC(=O)c2ccccc2)sc2c1CCC2` stands 137%; under `COc1ccccc1Cn1cc(C(=O)c2ccc(C)cc2)c(=O)c2cc(F)cc(F)c21`, 81%.
Under `CSc1ccc(-c2nc3ncccn3c2Nc2ccc(C)c(C)c2)cc1` stands 60%.
Under `COc1ccc(-c2nc3ccccc3s2)cc1NC(=O)COc1cccc(C)c1` stands 39%.
Turning to `CCOc1cccc(CNc2ccc(O)cc2)c1OCc1ccccc1Cl`, the survival is 54%.
As for `O=C(c1cc(-c2ccc(O)cc2)on1)N1CCN(c2ccccc2)CC1`, the survival was 51%.
As to `CCOC(=O)c1c(NC(C)=O)c2c3c(sc2n1Cc1nc(-c2ccc(Cl)cc2)oc1C)CCCC3`, the survival was 81%.
As to `COc1cc(C(=O)N2CC(=O)Nc3ccc(C)cc3C2c2ccc(F)cc2)cc(OC)c1OC` (stereo not drawn), the survival is 147%.
In the case of `CSc1ccc(C(=O)Nc2ccc(-c3nc4ccccc4s3)c(O)c2)cc1` it was 0% (active); in that of `COc1cc(C2NC(=O)NC(C)=C2C(=O)Nc2cc(C)cc(C)c2)ccc1O` (stereo not drawn), 69%.
With `Cc1cccc(NC(=O)N2CCN(C(=O)c3nsc4ccccc34)CC2)c1C`, the survival was 72%.
Under `CCc1ccc(Cn2c(CNS(=O)(=O)c3ccc(C)c(C)c3)nc3cccnc32)cc1` stands 71%; under `CC1CCCCN1CCCNC(=O)c1cc(Sc2cccc(Cl)c2)nc2ccccc12` (stereo not drawn), 54%.
Under `COc1ccccc1N1CCN(c2cc(C)nc3nc(-c4ccc(Cl)cc4)nn23)CC1` stands 78%; under `COc1cccc(NC(=O)CSc2cc(C)c3ccccc3n2)c1`, 73%.
